An excerpt weighted towards active compounds, which were near 10% of everything screened.
hNpr1 antagonist: antagonists of human natriuretic peptide receptor Npr1. P16066. HEK293 hNpr1 GloSensor cGMP, ANP-stimulated luminescence. 1.6% of 76,000 active. Potency, µM (doses to about 46.3 µM), for inactives: at the highest dose activity change, negative = inhibition, most hits filed as inhibitors; calls by dose curve; also: nearly all actives have a fitted effect of over 60% in size
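Compound pre-incubated 30 min at room temperature on GloSensor-loaded HEK293 cells stably carrying hNpr1 and the pGS-40F cGMP biosensor. Stimulation uses hNppA at 0.1 nM final; luminescence is taken at baseline and 20 min post-agonist.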
FLuc inh: blocks purified firefly luciferase enzyme activity; purified P. pyralis luciferase, luminescence, biochemical; Potency, µM (series often up to 115 µM), hits mostly inhibitors; 2.5% of 76,000 active; also: nearly all actives have a fitted effect of over 65% in size
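Purified P. pyralis luciferase (10nM final) in 50mM Tris acetate pH 7.5, 10mM Mg acetate, 0.01% Tween-20, 0.05% BSA with 10uM D-luciferin and 10uM ATP. Compounds titrated qHTS. Luminescence imaged on CCD.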
HEK293 tox: HEK 293 cell cytotoxicity | HEK 293 viability, ATP luminescence (CellTiter-Glo), 48-72 h | Potency, µM (top dose mostly 115 µM), without a hit: at the highest dose activity change, negative = cytotoxicity, most hits filed as inhibitors | 6.6% of 94,000 active | AID 1345083; also: nearly all actives have a fitted effect of over 60% in size
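Cells seeded first (HEK 293, 250 cells/well), then compound added by pintool. Incubation ran 48 or 72 hr at 37 degree Celsius. CellTiter-Glo was added and luminescence imaged after 10 min at room temperature.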
GPT2 inh: blocks human glutamate pyruvate transaminase 2. Q8TD30. Recombinant GPT2, coupled pyruvate oxidase/HRP Amplex Red fluorescence. Potency, µM (titrated, usually from 57.7 µM), without a hit: at the top dose activity change, negative = inhibition, usual class: inhibitors. 0.25% of 100,000 active; also: nearly all actives have a fitted effect of over 60% in size
Target sequence (Q8TD30 whole entry, looked up): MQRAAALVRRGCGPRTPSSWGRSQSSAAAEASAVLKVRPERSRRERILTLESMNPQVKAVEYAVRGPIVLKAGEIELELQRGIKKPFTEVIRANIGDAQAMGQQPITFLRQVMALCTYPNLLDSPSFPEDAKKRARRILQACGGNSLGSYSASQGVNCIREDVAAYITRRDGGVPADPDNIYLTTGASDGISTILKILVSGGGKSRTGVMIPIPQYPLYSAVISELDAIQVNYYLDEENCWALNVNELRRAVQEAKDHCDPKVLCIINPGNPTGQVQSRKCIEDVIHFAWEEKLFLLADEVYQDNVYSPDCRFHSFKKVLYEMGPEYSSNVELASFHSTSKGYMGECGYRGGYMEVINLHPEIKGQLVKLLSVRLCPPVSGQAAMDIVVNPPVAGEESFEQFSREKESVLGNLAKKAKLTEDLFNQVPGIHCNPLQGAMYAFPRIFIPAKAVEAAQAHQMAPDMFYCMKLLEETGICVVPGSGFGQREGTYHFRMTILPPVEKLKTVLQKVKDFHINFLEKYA
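Recombinant GPT2 (10ng/uL) with 250uM a-KG and 2mM L-alanine, 30 min at room temperature, in HEPES pH 7.5 buffer. Pyruvate detected by pyruvate oxidase/HRP/Amplex Red fluorescence after 30 min in the dark; AOA (50uM) as positive control.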
NIH3T3 tox: NIH 3T3 cell cytotoxicity; NIH 3T3 viability, CellTiter-Glo ATP luminescence, 48-72 h; Potency, µM (top dose mostly 96.7 µM), for inactives: at the top dose activity change, negative = cytotoxicity, actives largely listed as inhibitors; 4.3% of 94,000 active; AID 1345082; also: nearly all actives have a fitted effect of over 55% in size
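Mouse fibroblast NIH 3T3 cells, 400 per well, received compound via pintool and were incubated for 48 or 72 hr prior to CellTiter-Glo ATP luminescence measurement.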
Active calls of the source: *; i = inactive; ? = inconclusive; nt = not tested or not shown; ! = not confirmed by another sample; [ ] = remark or other dose. Unless noted, calls follow the shape of the dose curve; as a rule, active = well fitted curve in the direction sought with a large enough effect; inconclusive = small, poorly fitted or top-dose-only effect, or another doubt; inactive = no such curve, though single readings can be large; an effect the other way counts as inactive or inconclusive. % is scaled to controls: 0 for no effect and ±100 for the full control effect; potency is read from the fitted curve at half-maximal effect.

SMILES	hNpr1 antagonist	FLuc inh	HEK293 tox	GPT2 inh	NIH3T3 tox
CC(C)(C)c1cnc([C@@H]2COCCN2Cc2ccc(C(=O)O)cc2)[nH]1	1%[70.6 µM]	i	-4%[172 µM]	?	?
O=C(CCc1nc2ccccc2s1)N1CCN(C(=O)c2ccco2)CC1	-2%	i	-10%	1%	-9%
O=C(NCc1ccccn1)c1nc2sccn2c1-c1ccc(F)cc1	nt	nt	-22%	i	?
Cc1ccc(Nc2ccnc(N3CCCN(C(=O)NC4CCCC4)C3)n2)cc1	nt	nt	16µM*	i	25µM*
CN1CCN(c2ccc3ncc(Nc4ccc5c(c4)OCCO5)n3n2)CC1	-1%[70.6 µM]	i	?	-11%[88.5 µM]	?
Cc1ccc(CN2CCCCCCNC(=O)[C@@H]3C[C@@H](C(=O)N4CCc5ccccc5C4)C[C@@H]32)o1	-16%	i	?	i	?
CN(C)c1nccnc1OC1CCN(C(=O)c2ccncc2)C1 (centres undefined)	0%	i	0%	2%	i
CCOc1ccc(C(=O)N2CCC[C@H]2c2nc(-c3ccccc3Cl)no2)cc1	-13%	?	?	-3%	20µM*
Cn1nccc1-c1nccc2c(=O)cc(N3CCOCC3)oc12	-6%[70.6 µM]	i	?	1%[88.5 µM]	50µM*
COc1ccccc1Nc1ccnc(N2CCCC(C(=O)NCCc3ccccc3F)C2)n1 (centres undefined)	nt	nt	35µM*!	-10%	?
Cc1ccccc1CN1C[C@H](O)C[C@H]1c1nc(-c2ccncc2)no1	2%[70.6 µM]	i	?	-2%[88.5 µM]	?
CCn1nccc1C(=O)Nc1ccc(-c2nnc3n2CCCC3)cc1	3%	i	5%	i	-4%
O=C(NC1CCCCCC1)c1nc2sccn2c1-c1ccc(C(F)(F)F)cc1	nt	nt	40µM*	i	25µM*
O=C(NCc1ccccc1F)c1ccc2nc(-c3cccnc3Cl)oc2c1	nt	nt	100µM*	-9%[88.5 µM]	?
Fc1cccc(-c2cnc(Nc3cncnc3)c3c2CCO3)c1	5%[70.6 µM]	i	?	i	-24%[138 µM]
COc1ccc(C2Cn3cnc(C(=O)N4CCC(C(=O)Nc5cc(F)cc(F)c5)CC4)c3CO2)cc1 (centres undefined)	?	?	?	-13%	?
CC(C)CN(C/C=C/c1ccccc1)C(=O)C1CC2(CCNCC2)CN1 (centres undefined)	5%	i	?	i	?
COc1ccccc1-c1nccc2c(=O)cc(C3=CCOCC3)oc12	-1%[70.6 µM]	i	63µM*	i	13µM*
Cc1cnc(C(=O)N2CCC(N3C(=O)C4(CCCC4)C3c3ccccc3)CC2)cn1 (centres undefined)	6%	i	-23%	i	-25%
Cc1nn(-c2ccc(C(C)C)cc2)c(C)c1[C@@H]1C=C[C@@H](NC(=O)NCc2ccccc2)C1	7.1µM*	?	25µM*	i	25µM*
CC1(C)[C@H]2CC[C@@H](CNC(=O)C3CC3)[C@@H]1C2	16%[70.6 µM]	i	-19%[230 µM]	0%[88.5 µM]	-14%[174 µM]
O=c1n(-c2ccc(C(F)(F)F)cc2)nc2n1CCN(Cc1cccnc1)C2	nt	nt	?	-15%	?
O=C(O)COc1ccc(-c2nccc3c2C(=O)N(Cc2c[nH]c4ccccc24)CC(COc2ccccc2)O3)cc1 (centres undefined)	7%	?	4%	-9%	?
CC(C)Cn1c(=O)c(C(=O)N2CCN(C(=O)c3ccccc3F)CC2)nc2cccnc21	nt	nt	4%	-5%	i
O=C(NCCc1cnc[nH]1)C1CC(=O)N(c2n[nH]c3ccccc23)C1 (centres undefined)	1%	i	3%	-3%	i
SMILES	hNpr1 antagonist	FLuc inh	HEK293 tox	GPT2 inh	NIH3T3 tox
O=C(COc1ccc(F)cc1)N1CCC(n2cc(-c3nc(-c4ccccc4)no3)nn2)CC1	-13%	i	-28%	i	-19%
CCS(=O)(=O)c1ncc(CN(C)Cc2ccc3nonc3c2)n1CCc1ccccc1	-1%	i	22µM*	-5%	-21%
O=C(Nc1cccc2ccccc12)O[C@@H]1CO[C@H]2[C@@H]1OC[C@@H]2NC(=O)c1ccco1	-6%[70.6 µM]	i	-19%[172 µM]	-5%[88.5 µM]	-15%[138 µM]
O=c1cc(O)cc(/C=C/c2ccc(O)c(O)c2)o1	nt	nt	nt	6.3µM*	nt
COc1ccc(C2=NOC3(CCN([S+](=O)([O-])c4ccccc4)C3)C2)cc1 (centres undefined)	-15%	?	45µM*	-12%	?
c1ccc(N2CCN(C3CCCN(Cc4cn[nH]c4C4CCCCC4)C3)CC2)cc1 (centres undefined)	-1%	i	89µM*	?	-22%
Cc1ccc(-c2noc([C@@H]3Cc4nc[nH]c4CN3C(=O)Nc3ccc(Cl)cc3)n2)cc1	?	40µM*	?	?	?
CNC(=O)c1cc(C)nc2onc(C3CCN(C(=O)Nc4ccccc4)C3)c12 (centres undefined)	nt	nt	i	nt	-2%
O=C(c1ccc(F)cc1)N1CCCC(C(=O)N2CCC(c3nc4ncccc4[nH]3)CC2)C1 (centres undefined)	nt	nt	i	i	-13%
O[C@@H]1C[C@@H](c2nc(-c3ccc(C(F)(F)F)cc3)no2)N(Cc2cccc(OC(F)(F)F)c2)C1	2%	35µM*	79µM*	-7%	?
Cc1cc(C)cc(C2(CNC(=O)C3CC4(CCNCC4)CN3)CCCC2)c1 (centres undefined)	-12%	i	79µM*	i	?
Cc1noc(-c2cccc(F)c2)c1C(=O)NCc1cccc2ccccc12	1%	i	?	i	-17%
COc1cccc(CN2C[C@@H](F)[C@@H](OCc3nc4ncccc4[nH]3)C2)c1	-8%[70.6 µM]	i	?	i	?
Cc1cn2nnc(C(=O)NC3CCc4ccccc43)c2c(=O)[nH]1 (centres undefined)	0%	i	?	i	?
COc1ccc(-c2cc(N3CCCC(NC(=O)c4ccc(C(F)(F)F)cc4)C3)n[nH]2)cc1 (centres undefined)	-25%	i	?	i	45µM*
CCOc1cc(=O)n2c(c1C(=O)Nc1ccc(OC)c(OC)c1)CCCC2	0%	i	4%	-9%	i
C1=C(c2nc(-c3cccc4[nH]ncc34)cc3c2ccn3Cc2cccnc2)CCOC1	-20%[70.6 µM]	i	89µM*	?	?
CNc1nccc(N2CCC(CC(=O)N(C)CCCc3c(C)nn(C)c3C)CC2)n1	?	i	?	1%	?
COc1cccc2ccc(N3CCN(Cc4ccccc4)CC(O)C3)nc12 (centres undefined)	1%	i	?	i	-2%
CSc1ccc(-c2cccc(CN3CCC(NC(=O)Nc4ccccc4F)CC3)c2)cc1	nt	nt	18µM*	nt	13µM*
COc1ccc2[nH]c(C[C@@H]3C[C@@H](C(C)C)[C@H](CNC(=O)c4cccnc4)C=C3C)nc2n1	-23%[70.6 µM]	i	56µM*	2%[88.5 µM]	?
Cc1ccc(C(=O)N2CCCN(c3cc(-c4ccc(Cl)cc4)[nH]n3)CC2)cc1C	-22%	i	?	-13%	35µM*
COc1ccc(-c2cccc(C(=O)N3CCC(C#N)CC3)c2)nn1	nt	nt	?	nt	-8%
COc1cccc(CN2CC[C@H](c3nc4cc(Cl)ccc4o3)C2)c1	-1%[70.6 µM]	?	?	-2%[88.5 µM]	89µM*
